# Assay results as given in ChEMBL document CHEMBL1961873, “Compounds: GSK PKIS; Assays: Nanosyn kinase panel” (2012).
# Experiments:
# [1] = biological target: T1, Serine/threonine-protein kinase D2 (Homo sapiens) (UniProt Q9BZL6); settings: at 1 µM;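 further: mean value of PRKD2 inhibition, from the GSK PKIS screening panel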
# T1 sequence (whole entry): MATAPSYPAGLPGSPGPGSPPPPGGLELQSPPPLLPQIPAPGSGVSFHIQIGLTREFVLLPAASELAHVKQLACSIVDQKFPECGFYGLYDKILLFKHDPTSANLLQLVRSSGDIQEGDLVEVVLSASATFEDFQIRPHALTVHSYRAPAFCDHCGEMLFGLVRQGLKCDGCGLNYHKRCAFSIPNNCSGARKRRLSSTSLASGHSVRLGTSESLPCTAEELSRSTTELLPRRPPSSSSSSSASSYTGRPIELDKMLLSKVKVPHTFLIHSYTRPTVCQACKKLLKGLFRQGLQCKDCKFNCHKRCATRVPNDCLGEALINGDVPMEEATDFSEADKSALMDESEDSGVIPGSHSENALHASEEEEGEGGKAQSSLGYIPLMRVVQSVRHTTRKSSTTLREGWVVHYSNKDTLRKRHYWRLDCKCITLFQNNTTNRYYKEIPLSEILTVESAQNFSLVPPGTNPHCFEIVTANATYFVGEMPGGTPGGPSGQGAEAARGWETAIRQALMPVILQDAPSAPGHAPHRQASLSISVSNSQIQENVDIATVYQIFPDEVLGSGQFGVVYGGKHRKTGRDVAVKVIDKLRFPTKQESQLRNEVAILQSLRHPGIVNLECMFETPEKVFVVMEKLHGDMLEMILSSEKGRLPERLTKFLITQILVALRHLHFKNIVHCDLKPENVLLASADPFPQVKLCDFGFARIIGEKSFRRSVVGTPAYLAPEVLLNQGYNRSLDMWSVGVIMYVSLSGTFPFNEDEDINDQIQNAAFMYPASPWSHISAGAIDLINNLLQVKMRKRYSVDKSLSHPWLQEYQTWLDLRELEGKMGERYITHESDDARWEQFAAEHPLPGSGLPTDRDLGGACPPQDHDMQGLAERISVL
# [2] = biological target: T2, Serine/threonine-protein kinase D3 (Homo sapiens) (UniProt O94806); settings: at 0.1 µM
# T2 sequence (whole entry): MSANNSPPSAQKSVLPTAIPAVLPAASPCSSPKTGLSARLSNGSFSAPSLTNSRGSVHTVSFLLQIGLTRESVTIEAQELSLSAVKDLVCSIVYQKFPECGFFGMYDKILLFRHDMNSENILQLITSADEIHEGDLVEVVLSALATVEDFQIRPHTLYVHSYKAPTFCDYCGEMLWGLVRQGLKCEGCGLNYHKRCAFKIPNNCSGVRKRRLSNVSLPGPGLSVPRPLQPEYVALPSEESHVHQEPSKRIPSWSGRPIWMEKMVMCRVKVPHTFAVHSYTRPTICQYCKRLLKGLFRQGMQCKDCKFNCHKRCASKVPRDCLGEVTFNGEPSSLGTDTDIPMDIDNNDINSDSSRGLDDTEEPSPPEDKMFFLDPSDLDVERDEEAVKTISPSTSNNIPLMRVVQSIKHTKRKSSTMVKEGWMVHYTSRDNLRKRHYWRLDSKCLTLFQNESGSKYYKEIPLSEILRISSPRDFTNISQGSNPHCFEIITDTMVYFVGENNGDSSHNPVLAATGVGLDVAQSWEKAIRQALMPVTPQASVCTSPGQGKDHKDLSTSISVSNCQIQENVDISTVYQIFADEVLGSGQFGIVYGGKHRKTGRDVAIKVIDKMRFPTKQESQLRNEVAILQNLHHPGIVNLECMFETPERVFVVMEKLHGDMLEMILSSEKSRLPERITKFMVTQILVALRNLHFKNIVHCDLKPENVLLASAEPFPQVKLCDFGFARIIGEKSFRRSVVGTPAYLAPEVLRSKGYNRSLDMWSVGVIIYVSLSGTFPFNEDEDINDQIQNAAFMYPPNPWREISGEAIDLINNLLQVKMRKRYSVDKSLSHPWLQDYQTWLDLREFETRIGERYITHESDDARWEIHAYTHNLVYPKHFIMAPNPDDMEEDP
# [3] = biological target: T2, Serine/threonine-protein kinase D3 (Homo sapiens); settings: at 1 µM
# [4] = biological target: T3, cGMP-dependent protein kinase 1 (Homo sapiens) (UniProt Q13976); settings: at 0.1 µM
# T3 sequence (whole entry): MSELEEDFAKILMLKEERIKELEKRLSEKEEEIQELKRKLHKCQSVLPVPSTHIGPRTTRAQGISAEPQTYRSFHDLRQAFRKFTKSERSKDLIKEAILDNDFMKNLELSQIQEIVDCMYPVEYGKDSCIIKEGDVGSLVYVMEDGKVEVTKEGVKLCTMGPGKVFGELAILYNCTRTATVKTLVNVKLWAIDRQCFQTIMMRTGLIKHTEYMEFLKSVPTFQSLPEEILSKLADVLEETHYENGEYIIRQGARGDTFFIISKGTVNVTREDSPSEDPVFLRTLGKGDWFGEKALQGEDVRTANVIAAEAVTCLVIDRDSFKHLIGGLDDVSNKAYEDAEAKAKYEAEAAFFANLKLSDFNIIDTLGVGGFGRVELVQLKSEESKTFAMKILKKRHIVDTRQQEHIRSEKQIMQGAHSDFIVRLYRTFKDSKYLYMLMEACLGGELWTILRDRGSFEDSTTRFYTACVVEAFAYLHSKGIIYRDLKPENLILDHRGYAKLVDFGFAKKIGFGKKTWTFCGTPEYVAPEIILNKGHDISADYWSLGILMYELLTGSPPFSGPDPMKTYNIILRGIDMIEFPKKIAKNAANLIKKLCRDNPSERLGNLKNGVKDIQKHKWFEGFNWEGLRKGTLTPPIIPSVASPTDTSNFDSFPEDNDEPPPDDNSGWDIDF
# [5] = biological target: T3, cGMP-dependent protein kinase 1 (Homo sapiens); settings: at 1 µM
# [6] = biological target: T4, cGMP-dependent protein kinase 2 (Homo sapiens) (UniProt Q13237); settings: at 0.1 µM
# T4 sequence (whole entry): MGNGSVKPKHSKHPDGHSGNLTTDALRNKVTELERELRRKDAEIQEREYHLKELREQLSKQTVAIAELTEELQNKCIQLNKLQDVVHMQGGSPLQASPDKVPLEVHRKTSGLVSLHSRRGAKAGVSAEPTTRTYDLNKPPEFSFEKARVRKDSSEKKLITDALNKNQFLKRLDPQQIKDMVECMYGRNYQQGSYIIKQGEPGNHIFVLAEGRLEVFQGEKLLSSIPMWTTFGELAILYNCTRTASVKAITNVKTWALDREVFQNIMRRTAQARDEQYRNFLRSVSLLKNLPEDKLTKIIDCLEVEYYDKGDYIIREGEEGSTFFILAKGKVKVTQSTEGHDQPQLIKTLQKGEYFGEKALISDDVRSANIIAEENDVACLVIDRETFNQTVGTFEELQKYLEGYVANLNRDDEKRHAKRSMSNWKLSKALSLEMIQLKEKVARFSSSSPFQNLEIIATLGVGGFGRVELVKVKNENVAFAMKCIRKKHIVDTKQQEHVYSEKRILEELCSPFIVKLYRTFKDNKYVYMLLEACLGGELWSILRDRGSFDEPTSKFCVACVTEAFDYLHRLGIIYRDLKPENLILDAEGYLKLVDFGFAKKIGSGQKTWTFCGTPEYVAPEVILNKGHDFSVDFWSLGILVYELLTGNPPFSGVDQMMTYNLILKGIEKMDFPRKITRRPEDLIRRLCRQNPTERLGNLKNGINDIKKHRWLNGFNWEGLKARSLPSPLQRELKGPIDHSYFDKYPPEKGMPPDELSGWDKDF
# [7] = biological target: T4, cGMP-dependent protein kinase 2 (Homo sapiens); settings: at 1 µM
# [8] = biological target: T5, cAMP-dependent protein kinase catalytic subunit PRKX (Homo sapiens) (UniProt P51817); settings: at 0.1 µM
# T5 sequence (whole entry): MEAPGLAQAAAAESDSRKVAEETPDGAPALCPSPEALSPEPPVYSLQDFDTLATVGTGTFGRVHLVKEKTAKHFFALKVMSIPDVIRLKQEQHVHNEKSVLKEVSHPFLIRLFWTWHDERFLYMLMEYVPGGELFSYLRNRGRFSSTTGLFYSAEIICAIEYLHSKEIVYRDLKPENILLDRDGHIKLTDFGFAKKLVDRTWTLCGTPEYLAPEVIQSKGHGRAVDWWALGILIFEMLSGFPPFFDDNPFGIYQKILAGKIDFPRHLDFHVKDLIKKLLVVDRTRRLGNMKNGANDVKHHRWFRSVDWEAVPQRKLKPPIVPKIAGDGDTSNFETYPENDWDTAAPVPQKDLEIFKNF
# [9] = biological target: T5, cAMP-dependent protein kinase catalytic subunit PRKX (Homo sapiens); settings: at 1 µM
# [10] = biological target: Rho-associated protein kinase 1 (Homo sapiens) (UniProt Q13464); settings: at 0.1 µM
# [11] = biological target: Rho-associated protein kinase 1 (Homo sapiens) (UniProt Q13464); settings: at 1 µM
# [12] = biological target: Rho-associated protein kinase 2 (Homo sapiens) (UniProt O75116); settings: at 0.1 µM
# [13] = biological target: Rho-associated protein kinase 2 (Homo sapiens) (UniProt O75116); settings: at 1 µM
# [14] = biological target: Ribosomal protein S6 kinase alpha-1 (Homo sapiens) (UniProt Q15418); settings: at 0.1 µM
# [15] = biological target: Ribosomal protein S6 kinase alpha-1 (Homo sapiens) (UniProt Q15418); settings: at 1 µM
# [16] = biological target: Ribosomal protein S6 kinase alpha-3 (Homo sapiens) (UniProt P51812); settings: at 0.1 µM
# [17] = biological target: Ribosomal protein S6 kinase alpha-3 (Homo sapiens) (UniProt P51812); settings: at 1 µM
# [18] = biological target: Ribosomal protein S6 kinase alpha-2 (Homo sapiens) (UniProt Q15349); settings: at 0.1 µM
# [19] = biological target: Ribosomal protein S6 kinase alpha-2 (Homo sapiens) (UniProt Q15349); settings: at 1 µM
# [20] = biological target: Ribosomal protein S6 kinase alpha-6 (Homo sapiens) (UniProt Q9UK32); settings: at 0.1 µM;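 further: reported value is the mean inhibition of RSK4, from the GSK PKIS kinase inhibitor screen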
# Chain of Ribosomal protein S6 kinase alpha-1 (Homo sapiens) (Q15418 whole entry): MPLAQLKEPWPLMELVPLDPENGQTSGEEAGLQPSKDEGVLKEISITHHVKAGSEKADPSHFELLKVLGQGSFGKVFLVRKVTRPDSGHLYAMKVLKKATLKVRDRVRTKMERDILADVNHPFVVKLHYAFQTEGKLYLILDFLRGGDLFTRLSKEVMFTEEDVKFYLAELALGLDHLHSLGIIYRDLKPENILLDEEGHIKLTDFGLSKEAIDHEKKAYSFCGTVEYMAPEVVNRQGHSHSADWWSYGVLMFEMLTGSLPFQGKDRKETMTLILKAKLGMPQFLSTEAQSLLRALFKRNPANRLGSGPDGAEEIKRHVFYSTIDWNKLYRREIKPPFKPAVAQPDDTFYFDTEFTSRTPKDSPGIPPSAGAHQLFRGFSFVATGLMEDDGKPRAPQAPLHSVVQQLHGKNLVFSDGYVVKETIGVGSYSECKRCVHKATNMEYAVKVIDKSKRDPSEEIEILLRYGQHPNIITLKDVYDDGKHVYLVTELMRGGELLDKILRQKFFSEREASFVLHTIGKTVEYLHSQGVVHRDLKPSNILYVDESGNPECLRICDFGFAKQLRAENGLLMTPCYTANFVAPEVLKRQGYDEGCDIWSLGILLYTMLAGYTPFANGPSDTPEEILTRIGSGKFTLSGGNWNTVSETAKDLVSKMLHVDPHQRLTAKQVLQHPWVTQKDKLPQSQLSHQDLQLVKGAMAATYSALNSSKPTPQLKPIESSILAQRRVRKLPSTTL
# Chain of Rho-associated protein kinase 1 (Homo sapiens) (Q13464 2-1354 limits assumed): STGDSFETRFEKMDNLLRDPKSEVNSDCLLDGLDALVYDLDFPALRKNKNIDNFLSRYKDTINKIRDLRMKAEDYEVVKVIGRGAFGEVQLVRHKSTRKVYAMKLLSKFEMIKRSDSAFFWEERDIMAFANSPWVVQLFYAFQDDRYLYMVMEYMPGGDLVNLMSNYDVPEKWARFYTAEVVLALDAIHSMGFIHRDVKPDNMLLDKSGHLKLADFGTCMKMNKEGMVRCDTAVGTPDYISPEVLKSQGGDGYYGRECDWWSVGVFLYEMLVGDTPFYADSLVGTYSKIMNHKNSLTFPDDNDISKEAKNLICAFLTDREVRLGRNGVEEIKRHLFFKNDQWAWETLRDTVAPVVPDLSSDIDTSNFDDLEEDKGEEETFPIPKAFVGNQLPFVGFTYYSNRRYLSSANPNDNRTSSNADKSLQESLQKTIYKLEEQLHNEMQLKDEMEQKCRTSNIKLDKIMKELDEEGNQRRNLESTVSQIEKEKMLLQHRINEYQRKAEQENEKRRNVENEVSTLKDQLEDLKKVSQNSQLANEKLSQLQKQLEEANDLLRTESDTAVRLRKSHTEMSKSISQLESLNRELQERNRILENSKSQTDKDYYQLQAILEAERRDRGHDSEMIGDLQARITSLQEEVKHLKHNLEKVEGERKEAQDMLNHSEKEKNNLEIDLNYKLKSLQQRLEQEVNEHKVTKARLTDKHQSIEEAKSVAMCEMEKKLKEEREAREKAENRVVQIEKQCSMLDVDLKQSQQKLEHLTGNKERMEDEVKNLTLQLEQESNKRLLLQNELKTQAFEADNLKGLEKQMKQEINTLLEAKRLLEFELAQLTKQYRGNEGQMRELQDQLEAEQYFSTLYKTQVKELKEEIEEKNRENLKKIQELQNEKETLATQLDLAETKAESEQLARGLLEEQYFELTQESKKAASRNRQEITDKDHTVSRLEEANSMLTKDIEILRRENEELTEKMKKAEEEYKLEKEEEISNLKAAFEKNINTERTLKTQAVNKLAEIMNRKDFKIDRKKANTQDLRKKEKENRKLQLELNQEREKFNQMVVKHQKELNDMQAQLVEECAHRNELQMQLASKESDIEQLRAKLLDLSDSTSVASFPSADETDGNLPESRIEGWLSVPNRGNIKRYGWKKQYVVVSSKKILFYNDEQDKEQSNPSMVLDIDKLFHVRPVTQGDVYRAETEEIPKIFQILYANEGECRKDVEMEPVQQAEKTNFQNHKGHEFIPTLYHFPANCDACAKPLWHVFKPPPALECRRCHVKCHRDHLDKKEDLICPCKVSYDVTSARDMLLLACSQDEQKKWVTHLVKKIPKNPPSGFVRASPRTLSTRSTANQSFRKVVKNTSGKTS
# Chain of Ribosomal protein S6 kinase alpha-3 (Homo sapiens) (P51812 whole entry): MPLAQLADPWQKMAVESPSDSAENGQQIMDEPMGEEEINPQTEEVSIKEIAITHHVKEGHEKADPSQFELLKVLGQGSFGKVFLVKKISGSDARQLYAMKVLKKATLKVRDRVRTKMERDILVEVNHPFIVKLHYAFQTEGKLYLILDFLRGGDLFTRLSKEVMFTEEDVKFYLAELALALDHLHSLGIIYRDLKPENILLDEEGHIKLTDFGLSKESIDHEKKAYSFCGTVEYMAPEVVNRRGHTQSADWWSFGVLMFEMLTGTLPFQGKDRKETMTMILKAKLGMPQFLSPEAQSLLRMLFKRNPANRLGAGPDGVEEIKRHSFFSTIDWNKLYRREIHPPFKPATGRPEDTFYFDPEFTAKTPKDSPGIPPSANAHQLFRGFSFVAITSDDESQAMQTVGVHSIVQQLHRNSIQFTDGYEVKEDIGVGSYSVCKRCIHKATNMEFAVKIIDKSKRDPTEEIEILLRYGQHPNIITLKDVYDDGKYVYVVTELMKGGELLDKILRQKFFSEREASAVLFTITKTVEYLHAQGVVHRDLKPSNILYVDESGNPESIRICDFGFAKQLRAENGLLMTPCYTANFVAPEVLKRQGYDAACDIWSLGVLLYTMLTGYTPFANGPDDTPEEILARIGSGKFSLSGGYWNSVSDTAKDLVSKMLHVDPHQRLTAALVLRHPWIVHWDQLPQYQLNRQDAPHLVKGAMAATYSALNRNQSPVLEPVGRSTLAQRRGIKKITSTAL
# Chain of Ribosomal protein S6 kinase alpha-2 (Homo sapiens) (Q15349 whole entry): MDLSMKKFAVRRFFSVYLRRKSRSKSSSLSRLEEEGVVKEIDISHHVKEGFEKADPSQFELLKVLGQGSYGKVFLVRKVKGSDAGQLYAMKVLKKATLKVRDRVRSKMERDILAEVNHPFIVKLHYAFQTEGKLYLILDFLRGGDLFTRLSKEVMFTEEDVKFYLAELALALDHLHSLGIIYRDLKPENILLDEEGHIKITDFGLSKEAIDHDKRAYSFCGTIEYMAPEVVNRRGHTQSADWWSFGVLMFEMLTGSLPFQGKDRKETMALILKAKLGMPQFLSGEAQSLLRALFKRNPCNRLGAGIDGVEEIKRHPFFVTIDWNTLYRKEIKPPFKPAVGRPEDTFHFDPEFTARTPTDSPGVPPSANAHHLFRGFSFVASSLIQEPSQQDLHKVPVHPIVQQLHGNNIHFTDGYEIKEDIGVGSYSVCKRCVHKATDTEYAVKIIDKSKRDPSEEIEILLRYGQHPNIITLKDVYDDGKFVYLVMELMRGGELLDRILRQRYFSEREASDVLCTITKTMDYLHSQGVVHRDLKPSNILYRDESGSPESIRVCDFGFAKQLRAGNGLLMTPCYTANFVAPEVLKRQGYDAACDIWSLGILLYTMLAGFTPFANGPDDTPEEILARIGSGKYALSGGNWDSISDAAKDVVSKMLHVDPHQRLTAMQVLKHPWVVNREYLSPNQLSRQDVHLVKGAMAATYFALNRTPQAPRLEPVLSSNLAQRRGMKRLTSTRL
# Chain of Rho-associated protein kinase 2 (Homo sapiens) (O75116 whole entry, looked up): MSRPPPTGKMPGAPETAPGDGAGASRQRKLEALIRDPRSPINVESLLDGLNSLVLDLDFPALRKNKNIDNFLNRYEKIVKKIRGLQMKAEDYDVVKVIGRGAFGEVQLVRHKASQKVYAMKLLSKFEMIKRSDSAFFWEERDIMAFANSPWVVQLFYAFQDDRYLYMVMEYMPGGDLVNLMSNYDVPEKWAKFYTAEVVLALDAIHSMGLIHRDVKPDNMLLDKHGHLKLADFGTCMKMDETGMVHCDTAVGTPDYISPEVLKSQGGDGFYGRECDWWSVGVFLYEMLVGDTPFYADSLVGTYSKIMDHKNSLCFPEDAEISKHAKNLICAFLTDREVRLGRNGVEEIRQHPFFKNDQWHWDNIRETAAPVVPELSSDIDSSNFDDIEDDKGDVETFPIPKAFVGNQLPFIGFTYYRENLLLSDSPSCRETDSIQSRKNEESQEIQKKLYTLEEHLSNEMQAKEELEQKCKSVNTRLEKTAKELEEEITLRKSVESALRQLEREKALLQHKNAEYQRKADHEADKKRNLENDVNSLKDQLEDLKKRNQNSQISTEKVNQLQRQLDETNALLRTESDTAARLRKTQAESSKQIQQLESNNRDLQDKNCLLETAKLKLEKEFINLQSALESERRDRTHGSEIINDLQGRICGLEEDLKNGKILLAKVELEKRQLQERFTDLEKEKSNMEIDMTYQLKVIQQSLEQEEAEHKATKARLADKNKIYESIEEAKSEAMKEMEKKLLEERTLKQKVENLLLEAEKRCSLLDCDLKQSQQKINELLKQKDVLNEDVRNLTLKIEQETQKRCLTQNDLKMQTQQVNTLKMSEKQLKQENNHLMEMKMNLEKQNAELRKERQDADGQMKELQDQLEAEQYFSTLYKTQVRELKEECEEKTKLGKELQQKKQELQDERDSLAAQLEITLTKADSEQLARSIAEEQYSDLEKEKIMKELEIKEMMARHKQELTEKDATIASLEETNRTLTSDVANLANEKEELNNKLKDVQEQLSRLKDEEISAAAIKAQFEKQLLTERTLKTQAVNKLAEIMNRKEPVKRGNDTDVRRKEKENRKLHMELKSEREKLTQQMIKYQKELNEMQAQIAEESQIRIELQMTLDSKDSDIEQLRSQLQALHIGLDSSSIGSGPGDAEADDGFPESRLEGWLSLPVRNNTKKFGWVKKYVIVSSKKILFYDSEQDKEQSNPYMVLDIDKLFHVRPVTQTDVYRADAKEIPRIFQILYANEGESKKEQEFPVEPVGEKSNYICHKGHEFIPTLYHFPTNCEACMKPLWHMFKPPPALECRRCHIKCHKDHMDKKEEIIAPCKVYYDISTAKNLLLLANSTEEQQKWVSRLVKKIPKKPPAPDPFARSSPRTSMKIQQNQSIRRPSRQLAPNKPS
SMILES,inhibition [1] [%],inhibition [2] [%],inhibition [3] [%],inhibition [4] [%],inhibition [5] [%],inhibition [6] [%],inhibition [7] [%],inhibition [8] [%],inhibition [9] [%],inhibition [10] [%],inhibition [11] [%],inhibition [12] [%],inhibition [13] [%],inhibition [14] [%],inhibition [15] [%],inhibition [16] [%],inhibition [17] [%],inhibition [18] [%],inhibition [19] [%],inhibition [20] [%]
NC(=O)c1cc(-c2ccc(F)cc2)cc(-c2ccncc2)c1N,4.06,3.88,2.86,1.49,5.83,1.73,2.74,1.1,3.07,-0.55,1.76,2.33,6.23,1.16,2.59,0.17,1.79,1.82,2.97,0.55
NCc1ccc(-n2c(-c3nonc3N)nc3cnccc32)cc1,41.3,8.56,40,6.05,26.6,16,60.2,5.92,29.4,80.6,90.5,82.9,92.9,56.2,87.9,43.4,81.4,55.5,91.4,10
O=C(Nc1n[nH]c2cc(-c3cc(F)ccc3F)ccc12)C1CC1,4.95,3.61,3.98,3.55,4.78,2.47,5.6,1.14,1.88,-0.49,2.49,1.39,2.28,0.64,0.86,0.31,1.63,1.04,3.43,-0.13
CN(C)CCCNc1nccc(-c2c(-c3ccc(F)cc3)nn3cc(C(F)(F)F)ccc23)n1,0.34,-1.49,-0.32,1.15,3.76,1.88,3.07,1.15,-0.47,0.76,1.8,1.71,3.88,2.04,4.02,0.68,2.23,1.91,3.08,0.86
